According to PubChem BioAssay (NCI):
“And” between values parts separate entries of the source, which are not always exact repeats. Equal entries are not always repeated. About 79,000 compounds went through this panel and 15% of them were active in at least one assay; those are over-represented in the sample as a whole. The source holds several records for some structures; these can differ, active in one and inactive in another. The source made the active and inactive calls. Cut-off read from the data, not from the text of the source: active = growth inhibition above about 70%; inactive = the rest.

Tests used:
[1] = NCI Yeast Anticancer Drug Screen. Data for the rad50 strain (AID 155);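 note: 0% = growth of vehicle-only cultures of the same strain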; conditions: S. cerevisiae rad50 strain growth inhibition, stronger effect = higher value
Summary of the method: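 Compounds were tested on a yeast strain with an engineered DNA damage repair alteration; the reported value is growth inhibition normalised to vehicle treatment.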

[2] = NCI Yeast Anticancer Drug Screen. Data for the mec2-1 strain (AID 157); conditions: S. cerevisiae mec2-1 strain, stronger effect = higher value
Summary of the method: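 Strain: mec2-1 (DNA repair/cell cycle alteration). Compound exposure, then growth measured; inhibition expressed relative to vehicle.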

[3] = NCI Yeast Anticancer Drug Screen. Data for the cln2 rad14 strain (AID 165);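 note: 0% = growth equal to vehicle treated cultures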; conditions: S. cerevisiae cln2 rad14 strain, stronger effect = higher value
Summary of the method: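 Compounds are applied to the cln2 rad14 yeast strain, and growth is then compared with that of vehicle-treated cultures to give inhibition.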

[4] = NCI Yeast Anticancer Drug Screen. Data for the bub3 strain (AID 167); conditions: S. cerevisiae bub3 mutant strain, stronger effect = higher value
Summary of the method: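 Growth of a checkpoint-deficient yeast mutant is measured after compound exposure. Values represent inhibition relative to vehicle.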

[5] = NCI Yeast Anticancer Drug Screen. Data for the mlh1 rad18 strain (AID 175); conditions: S. cerevisiae mlh1 rad18 strain growth inhibition, stronger effect = higher value
Summary of the method: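 Read-out is yeast growth inhibition, calculated against vehicle-only controls. The compound was applied to a strain engineered with DNA damage repair alterations.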

[6] = NCI Yeast Anticancer Drug Screen. Data for the sgs1 mgt1 strain (AID 161);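 note: 0% = growth of cultures given vehicle only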; conditions: S. cerevisiae sgs1 mgt1 strain, stronger effect = higher value
Summary of the method: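 Test agents were incubated with a DNA-repair-mutant yeast strain. Growth was then read and compared against vehicle-treated controls.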

[7] = at 5.0 µM (retest, dose inferred, filed as 0.5)
[8] = at 50.0 µM (retest, dose inferred, filed as 5.0)

SMILES | growth inhibition [1, 7] | growth inhibition [1, 8] | growth inhibition ([1]; at 50.0 µM) | growth inhibition [2, 7] | growth inhibition [2, 8] | growth inhibition ([2]; at 50.0 µM) | growth inhibition [3, 7] | growth inhibition [3, 8] | growth inhibition ([3]; at 50.0 µM) | growth inhibition [4, 7] | growth inhibition [4, 8] | growth inhibition ([4]; at 50.0 µM) | growth inhibition [5, 7] | growth inhibition [5, 8] | growth inhibition ([5]; at 50.0 µM) | growth inhibition ([6]; at 50.0 µM) | growth inhibition [6, 7] | growth inhibition [6, 8]
CC1=C2C(=O)[C@H]3[C@@H](CC=C4C[C@@H](O)CC[C@@]43C)[C@@H]2CC[C@]12O[C@@H]1C[C@H](C)CN[C@H]1[C@H]2C | 8% (inactive) and 2% (inactive) | 85% (active) and 81% (active) | 90.5% (active) and 85.8% (active) | 18% (inactive) and 3% (inactive) | 96% (active) and 83% (active) | 96.7% (active) and 90.8% (active) | -27% (inactive) and -9% (inactive) | 87% (active) and 60% (inactive) | 84.2% (active) and 81% (active) | 22% (inactive) and 17% (inactive) | 91% (active) and 90% (active) | 97.5% (active) and 88.5% (active) | 10% (inactive) and 5% (inactive) | 95% (active) and 89% (active) | 90.7% (active) and 87.4% (active) | – | – | –
CCCCCCCC1(c2ccc(N)cc2)CCC(=O)NC1=O (stereo not drawn) | 31% (inactive) | 36% (inactive) | 73% (active) | 0% (inactive) | 61% (inactive) | 27.9% (inactive) | -8% (inactive) | 26% (inactive) | 33.8% (inactive) | 0% (inactive) | 21% (inactive) | 56% (inactive) | -2% (inactive) | 35% (inactive) | 37.1% (inactive) | – | – | –
CCCCCC(O)C1C(=O)OC(C)C(O)/C=C/C=C/C=C/C=C/C=C(\C)C(O)C(O)C(O)CC(O)CC(O)CC(O)CC(O)CC1O (stereo not drawn) | – | – | -5.85% (inactive) and -8.05% (inactive) and -2.3% (inactive) | – | – | -36.5% (inactive) and -20% (inactive) and -0.45% (inactive) | – | – | -14.2% (inactive) and -5% (inactive) and -4.05% (inactive) | – | – | -2.15% (inactive) and 4.5% (inactive) and 11% (inactive) | – | – | 17.9% (inactive) and -47.9% (inactive) and 0.55% (inactive) | -2.25% (inactive) and -8.45% (inactive) and -33% (inactive) | – | –
Oc1ccc2ccccc2c1O | – | – | – | 3% (inactive) | 59% (inactive) | 50.9% (inactive) | – | – | – | 32% (inactive) | 90% (active) | 70% (active) | 20% (inactive) | 92% (active) | 86.2% (active) | 57.3% (inactive) | 7% (inactive) | 84% (active)
CC[n+]1c(/C=C/c2ccc(N(CCCl)CCCl)cc2)ccc2cc(I)ccc21 | 99% (active) | 99% (active) | 91% (active) | 99% (active) | 99% (active) | 90.8% (active) | 99% (active) | 99% (active) | 88.9% (active) | 99% (active) | 99% (active) | 91.5% (active) | 99% (active) | 99% (active) | 88.7% (active) | – | – | –
COC(=O)CC1(C(=O)O)CC2(Cl)C(Cl)=C(Cl)C1(Cl)C2(Cl)Cl (stereo not drawn) | – | – | – | 10% (inactive) | 52% (inactive) | 47.4% (inactive) | 17% (inactive) | 56% (inactive) | 83.5% (active) | 1% (inactive) | 41% (inactive) | 36.8% (inactive) | 7% (inactive) | 57% (inactive) | 61.4% (inactive) | 75% (active) | 6% (inactive) | 49% (inactive)
N=C(N)SCc1ccc(Cl)c2ccccc12 (tested in a mixture with another compound) | 12% (inactive) and 8% (inactive) | 94% (active) and 60% (inactive) | 98.8% (active) and 90% (active) | – | – | – | -40% (inactive) and -1% (inactive) | 94% (active) and 38% (inactive) | 94.8% (active) and 57% (inactive) | -21% (inactive) and -5% (inactive) | 72% (active) and 66% (inactive) | 98.2% (active) and 92.8% (active) | 2% (inactive) and -3% (inactive) | 91% (active) and 88% (active) | 98.7% (active) and 96% (active) | 98.5% (active) and 92.5% (active) | -6% (inactive) and -9% (inactive) | 93% (active) and 51% (inactive)
C=C1C(C)C2C(Cc3ccccc3)NC(=O)C23C(OC(C)=O)C=CC(C)(O)C(=O)C(C)C/C=C/C3C1O (stereo not drawn) | 72% (active) | 96% (active) | 88.8% (active) | 57% (inactive) | 96% (active) | 90.1% (active) | 80% (active) | 96% (active) | 85.2% (active) | – | – | – | 80% (active) | 96% (active) | 84.1% (active) | 89.2% (active) | 58% (inactive) | 97% (active)
